# Values joined by “and” are separate entries in the source; they are usually repeats but may differ in a detail not shown here. Equal entries are not always repeated. Results filed as inconclusive are left out. Where a call stands in place of a potency, no number is given. The source holds several records for some structures; these can differ, active in one and inactive in another. Active and inactive are the calls of the source. Calls come from the whole dose curve; as a rule, active = well fitted curve in the direction sought with a large enough effect; inconclusive = small, poorly fitted or top-dose-only effect, or another doubt; inactive = no such curve, though single readings can be large; an effect the other way counts as inactive or inconclusive.
# Target: Calcium and integrin-binding protein 1 (Homo sapiens) (UniProt Q99828)
# Sequence (Q99828 whole entry, looked up): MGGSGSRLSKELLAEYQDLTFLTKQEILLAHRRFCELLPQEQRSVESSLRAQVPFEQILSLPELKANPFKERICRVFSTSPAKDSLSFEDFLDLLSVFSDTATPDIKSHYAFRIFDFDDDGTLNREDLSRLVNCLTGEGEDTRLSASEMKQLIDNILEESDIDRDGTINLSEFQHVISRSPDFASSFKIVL
# Experiment: Validation qHTS for Identification of Calcium Integrin Binding protein 1 (CIB1) Competitor (AID 1508618)
# Details: CIB1-GST / FITC-alphaIIb peptide fluorescence polarization; series mostly up to 114 µM
# Summary of the method: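 CIB1-GST (1 uM final) in 5 mM HEPES pH 7.4, 125 mM NaCl, 5 mM CaCl2, 0.01% Tween20 was preincubated 15 min at room temperature with compound (up to 114 uM), then FITC-alphaIIb peptide (100 nM) added for 15 min; fluorescence polarization read.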
# Potency is the fitted concentration of half-maximal effect.
row,SMILES,Potency
1,O=C(CCCN1CCC(O)(c2ccc(Cl)cc2)CC1)c1ccc(F)cc1,inactive
2,Cc1cn([C@H]2C=C[C@@H](CO)O2)c(=O)[nH]c1=O,inactive
3,O=C(c1ccc(F)cc1)C1CCN(CCn2c(=O)[nH]c3ccccc3c2=O)CC1,inactive
4,CC[C@@]1(O)C(=O)OCc2c1cc1n(c2=O)Cc2cc3c(CN(C)C)c(O)ccc3nc2-1,14.1 µM (active)
5,C[C@](N)(Cc1ccc(O)c(O)c1)C(=O)O,inactive
6,NC(=O)NO,inactive
7,Clc1ccc2c(c1)C(N1CCNCC1)=Nc1ccccc1O2,inactive
8,CC(CCc1ccc(O)cc1)NCCc1ccc(O)c(O)c1 (stereo unspecified),inactive
9,OCCN(CCO)c1nc(N2CCCCC2)c2nc(N(CCO)CCO)nc(N3CCCCC3)c2n1,14.1 µM (active)
10,COc1cc2nc(N(C)CCCNC(=O)C3CCCO3)nc(N)c2cc1OC (stereo unspecified),inactive
11,COc1ccc(C2CNC(=O)C2)cc1OC1CCCC1 (stereo unspecified),inactive
12,Nc1nc2c(ncn2COC(CO)CO)c(=O)[nH]1,inactive
13,O=c1[nH]cc(F)c(=O)[nH]1,inactive
14,Clc1ccc(C(c2ccccc2Cl)C(Cl)Cl)cc1 (stereo unspecified),inactive
15,NC(=O)OCC(COC(N)=O)c1ccccc1,inactive
16,Nc1ccn([C@H]2CC[C@@H](CO)O2)c(=O)n1,inactive
17,Nc1c2c(nc3ccccc13)CCCC2,inactive
18,CN1CCN2c3ccccc3Cc3ccccc3C2C1 (stereo unspecified),inactive
19,CC(C)(C)C(=O)Oc1ccc(S(=O)(=O)Nc2ccccc2C(=O)NCC(=O)O)cc1,inactive
20,C[C@H]1c2cccc(O)c2C(O)=C2C(=O)[C@]3(O)C(O)=C(C(N)=O)C(=O)[C@@H](N(C)C)[C@@H]3[C@@H](O)[C@@H]21,inactive
21,COc1ccccc1OCCNCC(O)COc1cccc2[nH]c3ccccc3c12 (stereo unspecified),inactive
22,CCOC(=O)c1ncn2c1CN(C)C(=O)c1cc(F)ccc1-2,inactive
23,O=C1c2c(O)ccc(O)c2C(=O)c2c(NCCNCCO)ccc(NCCNCCO)c21,20 µM (active)
24,CCC1(C)CC(=O)NC1=O (stereo unspecified),inactive
25,Nc1nnc(-c2cccc(Cl)c2Cl)c(N)n1,inactive
26,CCc1cccc2c3c([nH]c12)C(CC)(CC(=O)O)OCC3 (stereo unspecified),inactive

# Target: Calcium and integrin-binding protein 1 (Homo sapiens) (UniProt Q99828)
# Experiment: Primary qHTS for Identification of Calcium Integrin Binding Protein 1 (CIB1) Competitor (AID 1508620)
# Details: CIB1-GST / FITC-alphaIIb peptide fluorescence polarization; series mostly up to 57.7 µM
# Summary of the method: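 Fluorescence polarization competition: CIB1-GST (1 uM final) preincubated with compound 15 min at room temperature, then FITC-labeled alphaIIb peptide (100 nM final) added for another 15 min. Polarization read at Ex 480/Em 540.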
row,SMILES,Potency
1,O=C(CCCN1CCC(O)(c2ccc(Cl)cc2)CC1)c1ccc(F)cc1,inactive
2,Cc1cn([C@H]2C=C[C@@H](CO)O2)c(=O)[nH]c1=O,inactive
3,CCOC(=O)Nc1ccc(NCc2ccc(F)cc2)nc1N,inactive
4,O=C(c1ccc(F)cc1)C1CCN(CCn2c(=O)[nH]c3ccccc3c2=O)CC1,inactive
5,CC[C@@]1(O)C(=O)OCc2c1cc1n(c2=O)Cc2cc3c(CN(C)C)c(O)ccc3nc2-1,28.2 µM (active) and 24.1 µM (active) and 31.6 µM (active)
6,C[C@](N)(Cc1ccc(O)c(O)c1)C(=O)O,inactive
7,NC(=O)NO,inactive
8,Clc1ccc2c(c1)C(N1CCNCC1)=Nc1ccccc1O2,inactive
9,CC(CCc1ccc(O)cc1)NCCc1ccc(O)c(O)c1 (stereo unspecified),inactive
10,OCCN(CCO)c1nc(N2CCCCC2)c2nc(N(CCO)CCO)nc(N3CCCCC3)c2n1,inactive and 11.2 µM (active)
11,COc1cc2nc(N(C)CCCNC(=O)C3CCCO3)nc(N)c2cc1OC (stereo unspecified),inactive
12,COc1ccc(C2CNC(=O)C2)cc1OC1CCCC1 (stereo unspecified),inactive
13,CN(Cc1cnc2nc(N)nc(N)c2n1)c1ccc(C(=O)N[C@@H](CCC(=O)O)C(=O)O)cc1,inactive
14,Nc1nc2c(ncn2COC(CO)CO)c(=O)[nH]1,inactive
15,O=c1[nH]cc(F)c(=O)[nH]1,inactive
16,Clc1ccc(C(c2ccccc2Cl)C(Cl)Cl)cc1 (stereo unspecified),inactive
17,NC(=O)OCC(COC(N)=O)c1ccccc1,inactive
18,Nc1ccn([C@H]2CC[C@@H](CO)O2)c(=O)n1,inactive
19,Nc1c2c(nc3ccccc13)CCCC2,inactive
20,CN1CCN(CCCN2c3ccccc3Sc3ccc(Cl)cc32)CC1,inactive
21,CN1CCN2c3ccccc3Cc3ccccc3C2C1 (stereo unspecified),inactive
22,CC(C)(C)C(=O)Oc1ccc(S(=O)(=O)Nc2ccccc2C(=O)NCC(=O)O)cc1,inactive
23,C[C@H]1c2cccc(O)c2C(O)=C2C(=O)[C@]3(O)C(O)=C(C(N)=O)C(=O)[C@@H](N(C)C)[C@@H]3[C@@H](O)[C@@H]21,inactive
24,COc1ccccc1OCCNCC(O)COc1cccc2[nH]c3ccccc3c12 (stereo unspecified),inactive
25,CCOC(=O)c1ncn2c1CN(C)C(=O)c1cc(F)ccc1-2,inactive
26,O=C1c2c(O)ccc(O)c2C(=O)c2c(NCCNCCO)ccc(NCCNCCO)c21,30.4 µM (active) and 25.1 µM (active)
27,CCC1(C)CC(=O)NC1=O (stereo unspecified),inactive
28,Cc1ccc(C(=O)Nc2ccc(S(=O)(=O)O)c3cc(S(=O)(=O)O)cc(S(=O)(=O)O)c23)cc1NC(=O)c1cccc(NC(=O)Nc2cccc(C(=O)Nc3cc(C(=O)Nc4ccc(S(=O)(=O)O)c5cc(S(=O)(=O)O)cc(S(=O)(=O)O)c45)ccc3C)c2)c1,inactive
29,Nc1nnc(-c2cccc(Cl)c2Cl)c(N)n1,inactive
30,CCc1cccc2c3c([nH]c12)C(CC)(CC(=O)O)OCC3 (stereo unspecified),inactive
